Inconclusive results are not listed. Where a call stands in place of a potency, no number is given. Active and inactive are the calls of the source. Calls follow the shape of the dose curve; as a rule, active = well fitted curve in the direction sought with a large enough effect; inconclusive = small, poorly fitted or top-dose-only effect, or another doubt; inactive = no such curve, though single readings can be large; an effect the other way counts as inactive or inconclusive.
Legend:
[1] = biological target: Glutathione peroxidase 1 (Homo sapiens) (UniProt P07203); assay: Primary qHTS Assay for Inhibitors of Recombinant Selenoprotein Glutathione Peroxidase 1 (GPX1) (AID 1845191); also: nearly all actives have a fitted effect of over 65% in size
How it was run: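 10 nM GPX1 + cpd, 30 min RT; start w/ 1 mM GSH, 0.5 mM cumene hydroperoxide, 0.5 mM NADPH, 100 nM GR, 0.01% BSA; buffer 50 mM Tris-HCl pH 7.5, 2 mM EDTA, 150 mM NaCl; Fl 340/450, 0 & 15 min.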

[2] = biological target: Phospholipid hydroperoxide glutathione peroxidase GPX4 (Homo sapiens) (UniProt P36969); assay: Primary qHTS Assay for Inhibitors of Recombinant Selenoprotein Glutathione Peroxidase 4 (GPX4) (AID 1845192); also: nearly all actives have a fitted effect of over 65% in size
How it was run: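 NADPH consumption, followed by fluorescence at 340/450 nm between 0 and 15 min, reports GPX4 activity via coupled glutathione reductase (100 nM). Enzyme 200 nM was pre-exposed to compound 30 min; 0.5 mM cumene hydroperoxide and 1 mM GSH served as substrates.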

[3] = biological target: Luciferin 4-monooxygenase (Photinus pyralis) (UniProt P08659); assay: Primary firefly luciferase (FLuc) qHTS assay for identification of artifact compounds. (AID 1845220); also: nearly all actives have a fitted effect of over 60% in size
How it was run: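 Compounds sat 15 min at room temperature with 10 uM luciferin and 10 uM ATP (pH 7.6 Tris acetate). Firefly luciferase (10 nM final) was then added, and luminescence was read 5 min later. Data normalized to no-enzyme and DMSO controls were Hill-fitted.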

[4] = Primary fluorescence-based thiol-reactive (MSTI) qHTS assay for identification of artifact compounds. (AID 1845221);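 also: thiol-reactive compounds lower the probe fluorescence signal; nearly all actives have a fitted effect of over 65% in size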
How it was run: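 MSTI probe at 4 uM final in 2% DMSO/PBS pH 7.4; compounds, 1 h at room temperature in dark. Fluorescence Ex/Em 525/598 nm, normalised to Acetyl-MSTI and MSTI, fitted to 4-parameter Hill.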

[5] = test system: Nanoluciferase (engineered Oplophorus gracilirostris luciferase); assay: Primary Nanoluciferase (NLuc) qHTS assay for identification of artifact compounds. (AID 1845222)
How it was run: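 Luminescence from secreted NLuc (filtered, 1:55-diluted S16 cell medium) read 5 min after Nano-Glo substrate; compounds preincubated 15 min, RT. Hill fits of inhibition normalized to DMSO and no-enzyme.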

[6] = Quantitative High-Throughput drug screen in 47 multiple myeloma cell lines against the NCATS MIPE library collection: FR4_PLB cell viability assay (AID 1918924; also: nearly all actives have a fitted effect of over 35% in size; also: potency is read from the fitted curve at half-maximal effect)
How it was run: (§1)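 Luminescent ATP measurement with CellTiter-Glo gives viability, scaled between DMSO-only wells (100%) and media-only wells (0%). Cells, 500 per well, faced library compounds for 48 hours at 37C.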

[7] = Quantitative High-Throughput drug screen in 47 multiple myeloma cell lines against the NCATS MIPE library collection: Delta47_JCRB cell viability assay (AID 1918925; also: potency is read from the fitted curve at half-maximal effect; nearly all actives have a fitted effect of over 45% in size)
How it was run: (§2)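 Relative luminescence from CellTiter-Glo served as the viability signal, referenced to DMSO-treated (100%) and cell-free medium (0%) controls. Treatment lasted 48 hours at 37C with 500 cells per well.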

[8] = Quantitative High-Throughput drug screen in 47 multiple myeloma cell lines against the NCATS MIPE library collection: AMO1_DSMZ cell viability assay (AID 1918927; also: nearly all actives have a fitted effect of over 30% in size; also: potency is read from the fitted curve at half-maximal effect)
How it was run: as §2

[9] = Quantitative High-Throughput drug screen in 47 multiple myeloma cell lines against the NCATS MIPE library collection: ARD_JJKsccE7 cell viability assay (AID 1918929; also: potency is read from the fitted curve at half-maximal effect)
How it was run: as §2

[10] = Quantitative High-Throughput drug screen in 47 multiple myeloma cell lines against the NCATS MIPE library collection: Karpas620_DSMZ cell viability assay (AID 1918959); also: nearly all actives have a fitted effect of over 30% in size; also: potency is read from the fitted curve at half-maximal effect
How it was run: as §1

[11] = Quantitative High-Throughput drug screen in 47 multiple myeloma cell lines against the NCATS MIPE library collection: KMM1_JCRB cell viability assay (AID 1918960); also: nearly all actives have a fitted effect of over 30% in size; also: potency is read from the fitted curve at half-maximal effect
How it was run: (§3)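 ATP readout (CellTiter-Glo), 48 h drug incubation, 37 °C/5% CO2, 500 cells per well; normalisation to DMSO (100%) and media-only (0%) controls.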

[12] = Quantitative High-Throughput drug screen in 47 multiple myeloma cell lines against the NCATS MIPE library collection: Karpas417_ECACC cell viability assay (AID 1918961); details: Karpas417 myeloma viability, CellTiter-Glo ATP luminescence, 48 h; viability (% of DMSO): at 45.8 µM (top of the series); also: potency is read from the fitted curve at half-maximal effect
How it was run: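 Steps: seed 500 cells per well; pin-transfer MIPE 4.0 library; incubate 48 h at 37C, 5% CO2, humidified; add CellTiter-Glo, 5 min room temperature; read luminescence.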

[13] = Quantitative High-Throughput drug screen in 47 multiple myeloma cell lines against the NCATS MIPE library collection: KHM11_PLB cell viability assay (AID 1918962); also: nearly all actives have a fitted effect of over 35% in size; also: potency is read from the fitted curve at half-maximal effect
How it was run: as §1

[14] = Quantitative High-Throughput drug screen in 47 multiple myeloma cell lines against the NCATS MIPE library collection: EJM_DSMZ cell viability assay (AID 1918926; also: nearly all actives have a fitted effect of over 30% in size; also: potency is read from the fitted curve at half-maximal effect)
How it was run: as §2

[15] = Quantitative High-Throughput drug screen in 47 multiple myeloma cell lines against the NCATS MIPE library collection: JIM3_ECACC cell viability assay (AID 1918963; also: nearly all actives have a fitted effect of over 35% in size; also: potency is read from the fitted curve at half-maximal effect)
How it was run: as §1

[16] = Quantitative High-Throughput drug screen in 47 multiple myeloma cell lines against the NCATS MIPE library collection: JIM1_ECACC cell viability assay (AID 1918964; also: potency is read from the fitted curve at half-maximal effect)
How it was run: as §2

[17] = Quantitative High-Throughput drug screen in 47 multiple myeloma cell lines against the NCATS MIPE library collection: ARP1_JJKsccF8 cell viability assay (AID 1918928; also: nearly all actives have a fitted effect of over 40% in size; also: potency is read from the fitted curve at half-maximal effect)
How it was run: as §3

Phospholipid hydroperoxide glutathione peroxidase GPX4 (Homo sapiens), sequence (P36969 whole entry, looked up): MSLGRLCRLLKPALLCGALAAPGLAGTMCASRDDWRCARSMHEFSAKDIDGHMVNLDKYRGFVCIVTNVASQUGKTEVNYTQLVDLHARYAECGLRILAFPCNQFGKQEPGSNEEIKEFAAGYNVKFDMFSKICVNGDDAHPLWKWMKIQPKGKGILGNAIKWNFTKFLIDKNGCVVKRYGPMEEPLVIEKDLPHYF
Glutathione peroxidase 1 (Homo sapiens), sequence (P07203 whole entry, looked up): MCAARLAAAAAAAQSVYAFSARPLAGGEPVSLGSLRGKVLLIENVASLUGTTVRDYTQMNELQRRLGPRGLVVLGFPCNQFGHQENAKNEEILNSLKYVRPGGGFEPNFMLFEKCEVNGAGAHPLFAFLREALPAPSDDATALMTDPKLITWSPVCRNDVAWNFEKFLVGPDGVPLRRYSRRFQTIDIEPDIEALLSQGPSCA

| Structure (SMILES) | Potency [1] | Potency [2] | Potency [3] | Potency [4] | outcome [5] | Potency [6] | Potency [7] | Potency [8] | Potency [9] | Potency [10] | Potency [11] | Potency [12] | Potency [13] | Potency [14] | Potency [15] | Potency [16] | Potency [17] |
| --- | --- | --- | --- | --- | --- | --- | --- | --- | --- | --- | --- | --- | --- | --- | --- | --- | --- |
| OCCNC1CCCc2c1[nH]c1ccc(-c3ccccc3)cc21 (stereo not given) | inactive | inactive | inactive | inactive | inactive | 18.7 µM (active) | 10.5 µM (active) | 16.6 µM (active) | 26.4 µM (active) | 23.5 µM (active) | 18.7 µM (active) | 10.5 µM (active) | 9.35 µM (active) | – | – | – | – |
| C[C@@H](Cc1cc2c(c(C(N)=O)c1)N(CCCO)CC2)NCCOc1ccccc1OCC(F)(F)F | inactive | inactive | inactive | inactive | inactive | inactive | – | inactive | – | – | – | – | inactive | inactive | inactive | inactive | – |
| FC(F)c1nc2ccccc2n1-c1nc(N2CCOCC2)nc(N2CCOCC2)n1 | inactive | inactive | inactive | inactive | inactive | 0.743 µM (active) | 0.0662 µM (active) | 0.209 µM (active) | – | – | – | – | 0.469 µM (active) | 0.743 µM (active) | 0.372 µM (active) | – | 0.166 µM (active) |
| CCCCOc1ccc(C(=O)Nc2ccc(F)cc2F)cc1 | inactive | inactive | inactive | inactive | inactive | – | – | – | inactive | inactive | inactive | – | – | inactive | inactive | inactive | inactive |
| CCN(CC)Cc1ccc2cc(COC(=O)Nc3ccc(C(=O)NO)cc3)ccc2c1 | inactive | inactive | inactive | – | inactive | 0.372 µM (active) | 0.526 µM (active) | 0.743 µM (active) | 0.662 µM (active) | 0.833 µM (active) | 0.469 µM (active) | 0.526 µM (active) | 1.32 µM (active) | 1.05 µM (active) | – | 0.469 µM (active) | 0.59 µM (active) |
| O=C(O)c1ccc(Nc2ncc3c(n2)-c2ccc(Cl)cc2C(c2c(F)cccc2F)=NC3)cc1 | inactive | inactive | inactive | inactive | inactive | inactive | 0.935 µM (active) | 0.187 µM (active) | – | – | – | inactive | – | 23.5 µM (active) | 4.69 µM (active) | – | 0.0105 µM (active) |
